The list is not random: actives were taken first. Their share in the collection is about 2.4%.
TLR4 MyD88 comp – blocks binding of human TLR4 to MyD88; O00206+Q99836; HeLa CL3-4 TLR4/MyD88 BLA complementation, FRET ratio; inhibition, % at 8.4 µM; hit rate 0.18% among 200,000; AID 861; in the data active means inhibition above about 25%;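 further: 0% = vehicle and 100% = reference inhibitor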
CRFR2-BP antag – CRF-BP/CRF-R2 complex antagonism | HEK293 CRF-R2/CRF-BP, CRF-induced calcium fluorescence | inhibition, % at 11.8 µM | hit rate 0.59% among 350,000;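 active means inhibition of the ligand-induced calcium signal above about 50% at the single tested concentration, limit read from the data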
NOD2 RIPK2 PPI – inhibitors of human NOD2-RIPK2 interaction; AID 624267; hit rate 0.38% among 360,000; inhibition, % at 4.98 µM; CHO BLA complementation NOD2-RIPK2, CCF4 ratio; in the data active means inhibition above about 21%;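 further: 0% = vehicle only and 100% = reference blocker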
ABHD5 PLIN5 PPI – inhibitors of human ABHD5-perilipin-5 interaction; Q00G26+Q8WTS1; Split G. princeps luciferase complementation, luminescence, 4 h; inhibition, % at 4 µM; hit rate 0.78% among 360,000; AID 602281;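 active means inhibition above the mean inhibition across every tested compound plus 3 SD, cut at about 22% in these data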;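 further: 0% = DMSO only wells and the 100% control is not disclosed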
TLR9-MyD88 inh – inhibitors of human TLR9-MyD88 binding; Q9NR96+Q99836; CHO BLA complementation TLR9-MyD88, CCF4 FRET ratio; inhibition, % at 4.98 µM; hit rate 0.21% among 340,000;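 active means inhibition above the mean over all tested compounds plus 3 SD, cut at about 21% in these data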;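 further: 0% = DMSO only wells and 100% = clavulanate BLA inhibitor control wells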
m5-HT2A agonist – activates the mouse 5-HT2A serotonin receptor | AID 624169 | CHO-K1 mHTR2A beta-arrestin complementation, luminescence; percent of 30 µM serotonin response | activation, % at 7.6 µM | hit rate 0.66% among 360,000 | P35363;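 active means activation above a run cutoff, the mean activation of all tested compounds plus 3 SD, cut at about 14% in these data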;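 further: 0% = plate median of compound wells and 100% = 30 µM serotonin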
An asterisk follows results filed as active; . = not tested or not shown; ! = not confirmed by another sample.

SMILES	TLR4 MyD88 comp	CRFR2-BP antag	NOD2 RIPK2 PPI	ABHD5 PLIN5 PPI	TLR9-MyD88 inh	m5-HT2A agonist
COc1ccc(C(=O)Nc2cc(Cl)ccc2OC(=O)c2ccc(OC)cc2)cc1	-3	-3	-3	2	11	1
O=C(OCCN1C(=O)c2ccccc2C1=O)c1cccc(OC(F)F)c1	2	100*	-10	-1	-3	-5
COC(=O)CN1C(=O)S/C(=C/c2ccc(N3CCCCC3)o2)C1=O	13	-30	12	27*	6	7
O=C(C[C@H]1CC[C@@H](NS(=O)(=O)c2ccccc2)[C@@H](CO)O1)NCc1ccc(Cl)c(Cl)c1	.	.	-7	-2	.	-5
N#C/C(=C(/O)COC(=O)COc1cccc(Br)c1)c1nc2ccccc2[nH]1	.	100*	-4	-8	3	-5
Nc1ncnc(Nc2ccc(F)cc2)n1	8	3	-7	-2	-7	-2
CCN(CC)CCOc1ccc(/C(=C(/Cl)c2ccccc2)c2ccccc2)cc1	.	-22	2	51*!	7	-7
N#C/C(=C/c1ccc(N2CCCCCC2)o1)c1ccc(F)cc1	2	-5	39*	71*	24*	1
CN(Cc1ccccc1)C(=O)CN1CCN(S(=O)(=O)c2ccccc2F)CC1	.	-12	-3	-9	-10	-2
COc1ccc(C(=O)N2CCN(C3CCCCC3)CC2)cc1OC	.	16	-3	-8	-5	1
N#CCc1c(C#N)c(N)nc(N2CCOCC2)c1C#N	.	1	3	22*	-8	-4
Cc1cc2nc(-c3ccccc3)c(Cc3ccsc3)n2c(C)c1Br	.	.	5	-10	.	-1
Cc1ccccc1NS(=O)(=O)c1ccc(C)c(C(=O)N2CCOCC2)c1	.	54*	-12	1	-16	1
CC(=O)N(C)c1ccc(N=NC2C(=O)N(C(N)=S)N=C2C)cc1 (stereo not drawn)	.	51*	-8	-5	-7	0
O=C(Nc1nc2c(F)cc(F)cc2s1)c1ccc([N+](=O)[O-])o1	.	80*	-7	-4	-5	-2
CC[C@@H](C)[C@@H]1CN([C@@H](CN2CCC[C@H]2CN2C(N)=NC[C@H]2CC(C)C)C(C)C)C(=N)N1CCCC1CCCC1	.	12	-2	4	2	-1
COc1cc2oc3ccc(C#Cc4ccc(N)cc4)cc3c(=O)c2cc1OC	.	-1	-2	-4	-12	4
CC(=O)C1CCC2C3C=CC4=CC(=O)CCC4(C)C3CCC12C (stereo not drawn)	.	.	-1	5	.	-4
COc1ccccc1-c1cnc(C(O)c2ccc(F)c(F)c2)[nH]1 (stereo not drawn)	.	.	-9	3	.	0
COc1ccc(C(=O)C(C)OC(=O)C2CC3CCCC(C2)C3=O)cc1 (stereo not drawn)	.	1	0	5	-23	5
N#Cc1ccc(C#Cc2ccc3oc4ccccc4c(=O)c3c2)cc1	.	-10	-1	-13	4	-1
Cc1cc(Br)c2c(c1)/C(=C/C(=O)c1cccs1)C(=O)N2	22	-52	-2	10	10	5
Cc1ccc(C(CCN(Cc2ccccc2)C(=O)c2ccco2)c2ccco2)cc1 (stereo not drawn)	-12	-15	-19	29*	-9	-3
Brc1ccc(C2=CC(c3cccs3)n3ncnc3N2)cc1 (stereo not drawn)	2	-197	14	-7	13	-2
CCOc1cc(/C=C2/SC(=S)NC2=O)ccc1OC(=O)c1ccco1	2	69*	2	12	-1	6
SMILES	TLR4 MyD88 comp	CRFR2-BP antag	NOD2 RIPK2 PPI	ABHD5 PLIN5 PPI	TLR9-MyD88 inh	m5-HT2A agonist
Cn1c(CSCc2ccccc2Cl)n[nH]c1=S	8	-7	-9	-6	-3	6
Cc1ccc(S(=O)(=O)NC2=NCN(C3CCN(Cc4ccccc4)CC3)CN2)cc1	-4	109*	3	-2	1	-1
COc1cccc(NC(=S)NC(=O)/C=C/c2ccc(F)cc2)c1	.	4	4	-6	1	0
CC(Oc1cccc(Br)c1)C(=O)Nc1cccc(S(=O)(=O)N2CCOCC2)c1 (stereo not drawn)	.	-2	-1	9	3	0
CC(C)C[C@@H]1COc2cc(N(C)CCO)ccc2S(=O)(=O)N1	.	.	-23	9	.	2
Nc1ccc2c(c1)C(=NO)c1ccccc1-2	.	96*	-9	5	8	-1
COc1ccccc1-n1c(SCC(=O)NCc2ccc3c(c2)OCO3)nc2cc([N+](=O)[O-])ccc21	8	14	0	23*	-18	-1
CCCc1nc2ccc(Cl)cn2c1Cc1ccccc1	.	.	-13	3	.	3
CCCn1c(C(C)NS(=O)(=O)c2ccccc2)n[nH]c1=S (stereo not drawn)	.	62*	-12	-8	-7	14
Cc1ccccc1-n1ncc2c(SCC(=O)N3c4ccccc4CC3C)ncnc21 (stereo not drawn)	-2	54*	4	-7	6	-1
NS(=O)(=O)c1ccc(NC(=S)Nc2ccc(F)c(F)c2)cc1	2	69*	5	0	2	5
O=C(Nc1cccn(Cc2c(Cl)cccc2Cl)c1=O)c1c(Cl)cccc1Cl	5	52*	-6	3	3	-5
CC(C)(C(=O)N1CCC1(C)C(=O)NS(=O)(=O)c1ccccc1Cl)c1ccccc1 (stereo not drawn)	.	.	-8	-7	.	7
COc1cc2[nH]c(=O)n(C3CCCCC3)c(=O)c2cc1OC	7	20	0	-4	2	7
CCSc1nsc(NC(=O)Nc2ccccc2F)n1	.	-7	5	-17	-2	-1
O=C(NCc1cccc(C(F)(F)F)c1)c1csc([C@H]2C[C@H](O)[C@@H](CO)O2)n1	.	.	-13	9	.	9
COc1ccc(N(CC(=O)N/N=C/c2ccc3c(c2)OCO3)S(=O)(=O)c2ccc(NC(C)=O)cc2)cc1	1	54*	-8	4	7	-1
CN(C)CCn1c(=N)n(CC(O)c2ccc(Cl)c(Cl)c2)c2ccccc21 (stereo not drawn)	16	-25	4	23*	-1	-5
COc1ccccc1-c1csc(C(C)(O)c2ccccc2)n1 (stereo not drawn)	.	.	3	-1	.	-2
CCSc1ncc(Cl)c(C(=O)Nc2ccc(S(=O)(=O)Nc3ncccn3)cc2)n1	.	-1	-1	1	10	5
Cc1cccc(C(=O)N2CCC[C@H]2C(=O)N2CCC[C@H]2C(=O)NCc2ccncc2)c1	.	.	10	10	.	1
O=C1C(Cl)=C(Nc2ccc(O)cc2)C(=O)c2ccccc21	.	86*	-4	1	-2	2
CN(c1ccc(C(=O)N2CCN(Cc3ccc4c(c3)OCO4)CC2)cc1)S(=O)(=O)c1ccccc1	-8	68*	4	-2	1	7

Screening results as filed in PubChem BioAssay.
